# Molecular target: Solute carrier family 2, facilitated glucose transporter member 1 (Homo sapiens) (UniProt P11166)
# Experiment: ST_JUDE_LEISH: Cytotoxicity at 2uM final concentration against transgenic Leishmania Mexicana promastigotes LmGLUT1 that are glucose transport deficient and complemented with the human glucose transporter GLUT1. Activity is measured by DNA content using SYBR green in vitro
# Assay type: functional
# Solute carrier family 2, facilitated glucose transporter member 1 (Homo sapiens), sequence (P11166 whole entry): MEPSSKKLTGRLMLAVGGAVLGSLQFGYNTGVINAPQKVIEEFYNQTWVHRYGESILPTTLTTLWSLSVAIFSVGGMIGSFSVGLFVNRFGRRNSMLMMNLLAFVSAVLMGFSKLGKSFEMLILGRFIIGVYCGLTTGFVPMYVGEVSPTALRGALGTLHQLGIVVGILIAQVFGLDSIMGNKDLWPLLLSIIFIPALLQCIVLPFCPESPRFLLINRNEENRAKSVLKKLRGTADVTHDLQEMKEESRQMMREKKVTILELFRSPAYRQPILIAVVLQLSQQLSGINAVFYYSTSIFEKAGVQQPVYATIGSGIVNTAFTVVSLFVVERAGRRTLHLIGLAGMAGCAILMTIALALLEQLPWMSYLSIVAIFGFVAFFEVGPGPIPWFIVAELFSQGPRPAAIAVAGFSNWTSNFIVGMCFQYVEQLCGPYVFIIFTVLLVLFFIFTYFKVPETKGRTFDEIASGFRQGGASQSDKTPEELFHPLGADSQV
row,SMILES,inhibition
1,COc1cc(Nc2ccnc3ccc(C(C)(C)C)cc23)cc(OC)c1OC,0.32%
2,COc1ccc2nccc(NCC3(O)CCC(NCc4ccc5c(n4)NC(=O)CS5)CC3)c2n1 (stereo not given),4.33%
3,C[C@H](Cc1ccc(CCc2ccc(C[C@@H](C)NC[C@H](O)c3cccc(Cl)c3)cc2)cc1)NC[C@H](O)c1cccc(Cl)c1,59.1%
4,Clc1cccc(C=NNc2nc(=Nc3ccccc3)[nH]c(=Nc3ccccc3)[nH]2)c1,8.44%
5,CN(C)c1ccc(C=C2SC(=N)N(c3nccs3)C2=O)cc1,3.25%
6,CCN(CC)CCCC(C)Nc1c2ccccc2nc2ccc3ccccc3c12 (stereo not given),1.95%
7,CCS[C@@H]1O[C@H](COC(=O)c2ccccc2)[C@H](OC(=O)c2ccccc2)[C@H](OC(=O)c2ccccc2)[C@H]1OC(=O)c1ccccc1,1.02%
8,COc1ccc(-c2ccc(CNC(=O)c3ccc(C#N)cc3)c(F)c2)cc1CN1CCCN(C)CC1,0.92%
9,CN1CCN(c2ccc(Nc3ncc([N+](=O)[O-])c(Nc4ccccc4O)n3)cc2)CC1,2.1%
10,CN(C)C(=O)c1cc(CNCc2ccccc2)ccc1-c1cccc(CNCc2ccc(-c3ccccc3)cc2)c1,0.97%
11,Nc1nccc2ccc(-c3ccc(Oc4ccccc4)cc3)cc12,14.9%
12,Clc1cnc2ccc3c(c2c1CCN1CCC(NCc2cc4c(cn2)OCCO4)CC1)OCCO3,27.3%
13,N#Cc1ccccc1Sc1ccccc1C(=O)Nc1ccc2ccccc2n1,7.84%
14,CCOc1cc(Cl)c(C(C)NC(=O)c2ccccc2)cc1OCC (stereo not given),1.69%
15,Fc1ccc2[nH]c(-c3cccc(-c4cccc(CN5CCN(c6cnccn6)CC5)c4)c3)nc2c1,7.08%
16,c1cc(CN2CCN(c3ccncc3)CC2)cc(-c2cccc(-c3nc4ccccc4[nH]3)c2)c1,2.65%
17,O=c1cc(N2CCCNCC2)c(Cl)nn1Cc1ccc(NS(=O)(=O)c2ccc(Oc3ccccc3)cc2)cc1,10.6%
18,N#Cc1ccc(N2CCN(Cc3ccc(-c4ccc(-c5nc6cc(F)ccc6[nH]5)s4)cc3)CC2)nc1,6.42%
19,Fc1ccc(Nc2ccnc3cc(-c4ccc(CN5CCOCC5)o4)ccc23)c(Cl)c1,9.15%
20,COc1ccc(CNC(=O)NC2CCN(c3ccnc(Nc4ccc(OC)cc4)n3)C2)cc1 (stereo not given),1.61%

row,SMILES,inhibition
1,Cc1cc(=O)oc2c1ccc1oc(C(O)c3ccc(Cl)cc3)c(C)c12 (stereo not given),-0.12%
2,COC[C@H]1CCCN1Cc1ccc(-c2ccc(-c3nc4ccccc4[nH]3)s2)cc1,2.15%
3,CCOc1cc(C(=O)NCc2cc(Cl)cc(Cl)c2)ccc1-c1nc2cc(Cl)ccc2[nH]1,1.6%
4,Cc1noc(C)c1C(=O)N1CCc2cc3nccc(N4CCN5CCC[C@H]5C4)c3cc21,0.08%
5,CN1CCN(CCc2ccc3nc(-c4csc(Cc5cc(Cl)ccc5OCc5ccccc5)n4)[nH]c3c2)CC1,0.84%
6,Cc1cccc2nc(-c3ccc(-c4ccc(NC(=O)Nc5ccsc5)cc4)cc3)[nH]c12,0.7%
7,CCOC(=O)c1cc(Cl)ccc1OCCCON1C(=N)N=C(N)NC1(C)C,1.75%
8,CC(C)(CNC(=O)C1CCN(CC2CCCCC2)CC1)c1nc(-c2ccc(Cl)c(O)c2)c(-c2ccncc2)[nH]1,1.84%
9,CCCCNC(=O)C(C)NC(=O)c1ccc(O)c(-c2ccc(Cl)c(Cl)c2)c1 (stereo not given),-0.19%
10,O=C(NCC1CCC(C(=O)NCc2cccc(C(F)(F)F)c2)CC1)c1ccc(O)c(-c2ccc(Cl)c(Cl)c2)c1 (stereo not given),0.99%
11,O=C(NC1CCN(CCCOc2ccnc3cc(Cl)ccc23)C1)c1ccc(Br)cc1 (stereo not given),9.74%
12,CCCCCC(NCCCC)c1ccc(OCCOc2ccc(C(CCCCC)NCCCC)cc2)cc1 (stereo not given),60.3%
13,N#CCc1ccc(Nc2nccc(Nc3ccc(Oc4ccccc4)cc3)n2)cc1,13.8%
14,COc1ccc2c(NN=Cc3cccc(F)c3)ccnc2c1,2.99%
15,C#CCNC(=O)c1ccc(-c2ccnc(Nc3cccc(CCCN4CCOCC4)c3)n2)s1,37.4%
16,CCCNC(=O)c1cncc(-c2ccc(CNC3Cc4ccccc4C3)cc2)c1,0%
17,c1ccc2[nH]c(-c3ccc(-c4ccc(CNC5CC5)cc4)s3)nc2c1,0.93%
18,Cc1cc(Cl)ccc1NC(=O)NCCCCCN1CCC(c2c[nH]c3ccccc23)CC1,11.4%
19,COc1ccc(-c2nc3cc4ccccc4nc3[nH]2)c(OCC(O)CNC(C)C)c1 (stereo not given),-1.53%
20,COc1ccc(NC(=O)[C@H](Cc2ccccc2)Nc2cc(C)nc(NCCc3ccccn3)n2)cc1,4.73%

# Molecular target: Hexose transporter 1 (Plasmodium falciparum) (UniProt O97467)
# Experiment: ST_JUDE_LEISH: Cytotoxicity at 2uM final concentration against transgenic Leishmania Mexicana promastigotes LmPfHT that are glucose transport deficient and complemented with the Plasmodium falciparum hexose transporter. Activity is measured by DNA content using SYBR green in vitro
# Assay type: functional
row,SMILES,inhibition
1,COc1cc(Nc2ccnc3ccc(C(C)(C)C)cc23)cc(OC)c1OC,0.17%
2,COc1ccc2nccc(NCC3(O)CCC(NCc4ccc5c(n4)NC(=O)CS5)CC3)c2n1 (stereo not given),3.51%
3,C[C@H](Cc1ccc(CCc2ccc(C[C@@H](C)NC[C@H](O)c3cccc(Cl)c3)cc2)cc1)NC[C@H](O)c1cccc(Cl)c1,10.7%
4,Clc1cccc(C=NNc2nc(=Nc3ccccc3)[nH]c(=Nc3ccccc3)[nH]2)c1,5.13%
5,CN(C)c1ccc(C=C2SC(=N)N(c3nccs3)C2=O)cc1,5.28%
6,CCN(CC)CCCC(C)Nc1c2ccccc2nc2ccc3ccccc3c12 (stereo not given),2.89%
7,CCS[C@@H]1O[C@H](COC(=O)c2ccccc2)[C@H](OC(=O)c2ccccc2)[C@H](OC(=O)c2ccccc2)[C@H]1OC(=O)c1ccccc1,4.06%
8,COc1ccc(-c2ccc(CNC(=O)c3ccc(C#N)cc3)c(F)c2)cc1CN1CCCN(C)CC1,0.66%
9,CN1CCN(c2ccc(Nc3ncc([N+](=O)[O-])c(Nc4ccccc4O)n3)cc2)CC1,3.83%
10,CN(C)C(=O)c1cc(CNCc2ccccc2)ccc1-c1cccc(CNCc2ccc(-c3ccccc3)cc2)c1,3.85%
11,Nc1nccc2ccc(-c3ccc(Oc4ccccc4)cc3)cc12,15.8%
12,Clc1cnc2ccc3c(c2c1CCN1CCC(NCc2cc4c(cn2)OCCO4)CC1)OCCO3,42.2%
13,N#Cc1ccccc1Sc1ccccc1C(=O)Nc1ccc2ccccc2n1,11.5%
14,CCOc1cc(Cl)c(C(C)NC(=O)c2ccccc2)cc1OCC (stereo not given),3.65%
15,Fc1ccc2[nH]c(-c3cccc(-c4cccc(CN5CCN(c6cnccn6)CC5)c4)c3)nc2c1,5.74%
16,c1cc(CN2CCN(c3ccncc3)CC2)cc(-c2cccc(-c3nc4ccccc4[nH]3)c2)c1,2.34%
17,O=c1cc(N2CCCNCC2)c(Cl)nn1Cc1ccc(NS(=O)(=O)c2ccc(Oc3ccccc3)cc2)cc1,8%
18,N#Cc1ccc(N2CCN(Cc3ccc(-c4ccc(-c5nc6cc(F)ccc6[nH]5)s4)cc3)CC2)nc1,5.07%
19,Fc1ccc(Nc2ccnc3cc(-c4ccc(CN5CCOCC5)o4)ccc23)c(Cl)c1,8.02%
20,COc1ccc(CNC(=O)NC2CCN(c3ccnc(Nc4ccc(OC)cc4)n3)C2)cc1 (stereo not given),1.7%

row,SMILES,inhibition
1,Cc1cc(=O)oc2c1ccc1oc(C(O)c3ccc(Cl)cc3)c(C)c12 (stereo not given),0.59%
2,COC[C@H]1CCCN1Cc1ccc(-c2ccc(-c3nc4ccccc4[nH]3)s2)cc1,1.84%
3,CCOc1cc(C(=O)NCc2cc(Cl)cc(Cl)c2)ccc1-c1nc2cc(Cl)ccc2[nH]1,2.18%
4,Cc1noc(C)c1C(=O)N1CCc2cc3nccc(N4CCN5CCC[C@H]5C4)c3cc21,1.27%
5,CN1CCN(CCc2ccc3nc(-c4csc(Cc5cc(Cl)ccc5OCc5ccccc5)n4)[nH]c3c2)CC1,2.08%
6,Cc1cccc2nc(-c3ccc(-c4ccc(NC(=O)Nc5ccsc5)cc4)cc3)[nH]c12,-0.26%
7,CCOC(=O)c1cc(Cl)ccc1OCCCON1C(=N)N=C(N)NC1(C)C,3.52%
8,CC(C)(CNC(=O)C1CCN(CC2CCCCC2)CC1)c1nc(-c2ccc(Cl)c(O)c2)c(-c2ccncc2)[nH]1,0.23%
9,CCCCNC(=O)C(C)NC(=O)c1ccc(O)c(-c2ccc(Cl)c(Cl)c2)c1 (stereo not given),-0.53%
10,O=C(NCC1CCC(C(=O)NCc2cccc(C(F)(F)F)c2)CC1)c1ccc(O)c(-c2ccc(Cl)c(Cl)c2)c1 (stereo not given),2.82%
11,O=C(NC1CCN(CCCOc2ccnc3cc(Cl)ccc23)C1)c1ccc(Br)cc1 (stereo not given),7.84%
12,CCCCCC(NCCCC)c1ccc(OCCOc2ccc(C(CCCCC)NCCCC)cc2)cc1 (stereo not given),86%
13,N#CCc1ccc(Nc2nccc(Nc3ccc(Oc4ccccc4)cc3)n2)cc1,6.97%
14,COc1ccc2c(NN=Cc3cccc(F)c3)ccnc2c1,2.22%
15,C#CCNC(=O)c1ccc(-c2ccnc(Nc3cccc(CCCN4CCOCC4)c3)n2)s1,37.9%
16,CCCNC(=O)c1cncc(-c2ccc(CNC3Cc4ccccc4C3)cc2)c1,0.51%
17,c1ccc2[nH]c(-c3ccc(-c4ccc(CNC5CC5)cc4)s3)nc2c1,0.48%
18,Cc1cc(Cl)ccc1NC(=O)NCCCCCN1CCC(c2c[nH]c3ccccc23)CC1,14.9%
19,COc1ccc(-c2nc3cc4ccccc4nc3[nH]2)c(OCC(O)CNC(C)C)c1 (stereo not given),1.33%
20,COc1ccc(NC(=O)[C@H](Cc2ccccc2)Nc2cc(C)nc(NCCc3ccccn3)n2)cc1,5.3%

# From ChEMBL document CHEMBL3433997, “St. Jude Leishmania screening dataset” (2016)
